From PubChem BioAssay AID1159580 (chemical genetic matrix, 2015)
Out of some 5,500 compounds screened, about 2,000 (36%) were called active. Inconclusive results (about 18%) are left out. No stated cut-off is given here; in the data, active means normalized growth mostly below about 0.91 (no sharp cut-off); inconclusive means no clear call, values can overlap the other calls; inactive means mostly above about 0.92. The list shows a part of the results.

Assay: chemical genetic growth profiling, strain panel (AID 1159580);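 further: tested at 20 µM; growth read once vehicle control cultures reached saturation at 30 °C; 1 = growth at the plate median or of vehicle wells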
Details: growth OD

Measured: normalized growth

CC(=O)OCC(=O)[C@@]1(O)CCC2C3C[C@H](C)C4=CC(=O)C=CC4(C)C3[C@@H](O)CC21C (some centres not stated)
inactive: S. cerevisiae deletion strains, locus YJR075W, strain HOC1, stronger effect = lower value 1.01 | S. cerevisiae deletion strains, locus YKL009W, strain mrt4, stronger effect = lower value 1.01 | S. cerevisiae deletion strains, locus YKL068W, stronger effect = lower value 1.02 | S. cerevisiae deletion strains, locus YKL085W, strain MDH1 (second series), stronger effect = lower value 0.995 | S. cerevisiae deletion strains, locus YKL085W, strain MDH1, stronger effect = lower value 0.995 | S. cerevisiae deletion strains, locus YKL160W, strain elf1, stronger effect = lower value 1.03 | S. cerevisiae deletion strains, locus YKL190W, strain CNB1, stronger effect = lower value 1 | S. cerevisiae deletion strains, locus YKR001C, strain vps1, stronger effect = lower value 0.997 | S. cerevisiae deletion strains, locus YKR026C, strain gcn3, stronger effect = lower value 1.01 | S. cerevisiae deletion strains, locus YKR091W, strain srl3, stronger effect = lower value 1.01 | S. cerevisiae deletion strains, locus YLL001W, strain dnm1, stronger effect = lower value 0.999 | S. cerevisiae deletion strains, locus YLL026W, stronger effect = lower value 1.01 | S. cerevisiae deletion strains, locus YLL041C, strain sdh2, stronger effect = lower value 1.01 | S. cerevisiae deletion strains, locus YLR027C, strain aat2, stronger effect = lower value 1.01 | S. cerevisiae deletion strains, locus YLR039C, strain RIC1, stronger effect = lower value 1.02 | S. cerevisiae deletion strains, locus YLR058C, strain SHM2, stronger effect = lower value 1.01 | S. cerevisiae deletion strains, locus YLR102C, strain apc9, stronger effect = lower value 1.01 | S. cerevisiae deletion strains, locus YLR113W, strain HOG1, stronger effect = lower value 1.02 | S. cerevisiae deletion strains, locus YLR221C, strain rsa3, stronger effect = lower value 0.997 | S. cerevisiae deletion strains, locus YLR258W, strain gsy2, stronger effect = lower value 1.03 | S. cerevisiae deletion strains, locus YLR262C, strain YPT6 (second series), stronger effect = lower value 1.03 | S. cerevisiae deletion strains, locus YLR262C, strain YPT6, stronger effect = lower value 1.01 | S. cerevisiae deletion strains, locus YLR268W, strain sec22, stronger effect = lower value 0.987 | S. cerevisiae deletion strains, locus YLR320W, strain mms22, stronger effect = lower value 1.01 | S. cerevisiae deletion strains, locus YLR330W, strain CHS5, stronger effect = lower value 1.01 | S. cerevisiae deletion strains, locus YLR342W, strain FKS1 (second series), stronger effect = lower value 1.03 | S. cerevisiae deletion strains, locus YLR342W, strain FKS1, stronger effect = lower value 1.02 | S. cerevisiae deletion strains, locus YLR357W, strain rsc2, stronger effect = lower value 1.03 | S. cerevisiae deletion strains, locus YLR370C, strain arc18, stronger effect = lower value 1.01 | S. cerevisiae deletion strains, locus YLR371W, strain rom2, stronger effect = lower value 1 | S. cerevisiae deletion strains, locus YLR384C, strain iki3, stronger effect = lower value 0.999 | S. cerevisiae deletion strains, locus YLR418C, strain cdc73, stronger effect = lower value 0.974 | S. cerevisiae deletion strains, locus YML016C, strain PPZ1, stronger effect = lower value 1 | S. cerevisiae deletion strains, locus YML032C, strain rad52, stronger effect = lower value 1.02 | S. cerevisiae deletion strains, locus YML120C, strain ndi1, stronger effect = lower value 1.02 | S. cerevisiae deletion strains, locus YML124C, strain tub3, stronger effect = lower value 1 | S. cerevisiae deletion strains, locus YMR058W, strain fet3, stronger effect = lower value 1.02 | S. cerevisiae deletion strains, locus YMR078C, strain ctf18, stronger effect = lower value 1 | S. cerevisiae deletion strains, locus YMR125W, strain sto1, stronger effect = lower value 1.04 | S. cerevisiae deletion strains, locus YMR129W, stronger effect = lower value 1.01 | S. cerevisiae deletion strains, locus YMR205C, strain PFK2, stronger effect = lower value 1.02 | S. cerevisiae deletion strains, locus YMR223W, strain ubp8, stronger effect = lower value 1.01 | S. cerevisiae deletion strains, locus YMR231W, strain pep5, stronger effect = lower value 1.02 | S. cerevisiae deletion strains, locus YMR263W, strain SAP30, stronger effect = lower value 1 | S. cerevisiae deletion strains, locus YMR307W, strain GAS1, stronger effect = lower value 1.03 | S. cerevisiae deletion strains, locus YNL067W, strain RPL9B, stronger effect = lower value 0.996 | S. cerevisiae deletion strains, locus YNL071W, strain lat1, stronger effect = lower value 1.01 | S. cerevisiae deletion strains, locus YNL128W, strain TEP1, stronger effect = lower value 1.01 | S. cerevisiae deletion strains, locus YNL153C, strain GIM3, stronger effect = lower value 0.998 | S. cerevisiae deletion strains, locus YNL183C, strain NPR1, stronger effect = lower value 0.962 | S. cerevisiae deletion strains, locus YNL209W, strain ssb2, stronger effect = lower value 1 | S. cerevisiae deletion strains, locus YNL233W, strain BNI4, stronger effect = lower value 1.01 | S. cerevisiae deletion strains, locus YNL248C, strain rpa49, stronger effect = lower value 1.02 | S. cerevisiae deletion strains, locus YNL250W, strain rad50, stronger effect = lower value 1 | S. cerevisiae deletion strains, locus YNL271C, strain bni1, stronger effect = lower value 1 | S. cerevisiae deletion strains, locus YNL298W, strain CLA4, stronger effect = lower value 1.01 | S. cerevisiae deletion strains, locus YNL307C, strain MCK1, stronger effect = lower value 1.01 | S. cerevisiae deletion strains, locus YNL322C, strain KRE1 (second series), stronger effect = lower value 1 | S. cerevisiae deletion strains, locus YNL322C, strain KRE1, stronger effect = lower value 1 | S. cerevisiae deletion strains, locus YNR049C, strain mso1, stronger effect = lower value 1.02 | S. cerevisiae deletion strains, locus YNR052C, strain pop2, stronger effect = lower value 1 | S. cerevisiae deletion strains, locus YOL006C, strain TOP1, stronger effect = lower value 1.01 | S. cerevisiae deletion strains, locus YOL012C, strain htz1 1.08 | S. cerevisiae deletion strains, locus YOL147C, strain pex11, stronger effect = lower value 1 | S. cerevisiae deletion strains, locus YOR001W, strain rrp6, stronger effect = lower value 0.988 | S. cerevisiae deletion strains, locus YOR061W, strain CKA2, stronger effect = lower value 1 | S. cerevisiae deletion strains, locus YOR069W, strain VPS5, stronger effect = lower value 1.01 | S. cerevisiae deletion strains, locus YOR070C, strain gyp1, stronger effect = lower value 1.02 | S. cerevisiae deletion strains, locus YOR080W, strain dia2, stronger effect = lower value 1.06 | S. cerevisiae deletion strains, locus YOR083W, strain WHI5, stronger effect = lower value 1.02 | S. cerevisiae deletion strains, locus YOR106W, strain vam3, stronger effect = lower value 1.01 | S. cerevisiae deletion strains, locus YOR136W, strain idh2, stronger effect = lower value 1.01 | S. cerevisiae deletion strains, locus YOR144C, strain elg1, stronger effect = lower value 1.01 | S. cerevisiae deletion strains, locus YOR184W, strain ser1, stronger effect = lower value 1.01 | S. cerevisiae deletion strains, locus YOR231W, strain MKK1, stronger effect = lower value 1.02 | S. cerevisiae deletion strains, locus YOR265W, strain rbl2, stronger effect = lower value 1.01 | S. cerevisiae deletion strains, locus YOR270C, strain vph1, stronger effect = lower value 0.982 | S. cerevisiae deletion strains, locus YOR290C, strain snf2, stronger effect = lower value 1.03 | S. cerevisiae deletion strains, locus YOR316C, strain cot1, stronger effect = lower value 1 | S. cerevisiae deletion strains, locus YPL051W, strain arl3, stronger effect = lower value 1.03 | S. cerevisiae deletion strains, locus YPL055C, strain LGE1, stronger effect = lower value 0.999 | S. cerevisiae deletion strains, locus YPL078C, strain atp4, stronger effect = lower value 1.03 | S. cerevisiae deletion strains, locus YPL106C, strain sse1, stronger effect = lower value 1.04 | S. cerevisiae deletion strains, locus YPL240C, strain hsp82, stronger effect = lower value 0.994 | S. cerevisiae deletion strains, locus YPL241C, strain CIN2, stronger effect = lower value 1.01 | S. cerevisiae deletion strains, locus YPL256C, strain CLN2, stronger effect = lower value 1.01 | S. cerevisiae deletion strains, locus YPR119W, strain clb2, stronger effect = lower value 1.01 | S. cerevisiae deletion strains, locus YPR141C, strain kar3, stronger effect = lower value 1.01 | S. cerevisiae deletion strains, locus YPR163C, strain tif3, stronger effect = lower value 1.01 | S. cerevisiae deletion strains, locus YPR167C, strain met16, stronger effect = lower value 0.995 | S. cerevisiae deletion strains, strain wtn01, stronger effect = lower value 1.01 | S. cerevisiae strains, strain wild type, stronger effect = lower value 1
